Laboratory results published in PubChem BioAssay AID651610 (Broad Institute, 2012).
About 3,900 (1.1%) of roughly 360,000 compounds were called active. The sample holds actives, similar compounds and a random draw of the others, so the mix is not that of the screen. A number with no mark means an inactive call.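 How the source made its calls: active means mean replicate inhibition score of at least 50 and every replicate individually at or above 50; inconclusive means only one of the two criteria met; inactive means mean below 50 and not all replicates reaching 50.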

Assay: inhibitors of HIV-1 Env-driven cell-cell fusion, primary screen, HeLa-JRFL effector, CEM21 target cells, luciferase (AID 651610);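 further: 0% = plate neutral controls and 100% = maraviroc near 300 nM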
Settings: hits give high values; at 16.7 µM unless noted

Structure (SMILES) | inhibition
CCC(C)c1ccccc1N1CC(C(=O)N2CCN(S(=O)(=O)c3ccc(F)cc3)CC2)CC1=O (stereo not drawn) | 18.5% [at 12.3 µM]
Cc1cc(CNC(=O)c2cccc([N+](=O)[O-])c2)c2ccccc2n1 | 60.8% [at 12.3 µM] (active)
Nc1ccn(CC(=O)N2CCN(c3ccccn3)CC2)c(=O)n1 | 15.1% [at 12.3 µM]
C[C@@H]1CN([C@@H](C)CO)C(=O)Cc2cc(NS(C)(=O)=O)ccc2O[C@H]1CN(C)S(=O)(=O)c1ccc(F)cc1 | -0.637%
C/C=C/c1ccccc1[C@H]1[C@@H](C#N)N(C(=O)Cc2ccccn2)[C@@H]1CO | -20.6%
CCCN(C)C[C@H]1Oc2ncc(-c3ccccc3OC)cc2C(=O)N([C@H](C)CO)C[C@@H]1C | 16.3%
C[C@@H]1CCCCO[C@@H](CN(C)C(=O)Nc2cccc3ccccc23)[C@H](C)CN([C@H](C)CO)C(=O)c2cc(NS(C)(=O)=O)ccc2O1 | -3.83%
CC[C@@]12C(=O)N(c3ccccc3)C(=O)N1[C@H](c1ccc(Br)cc1)[C@@H]1C(=O)N(C(C)(C)C)C(=O)[C@@H]12 | 59.8% [at 12.3 µM] (active)
O=C(COC(=O)Cn1cnc2ccccc2c1=O)NCc1ccccc1Cl | 0.405% [at 12.3 µM]
C[C@H](CO)N1C[C@H](C)[C@@H](CN(C)CC2CC2)Oc2ccc(NC(=O)Nc3ccccc3)cc2CC1=O | -2.58%
NC(=O)c1sc2nc3c(c(-c4ccccc4)c2c1N)CCC3 | 103% [at 12.3 µM] (active)
CCOc1cc(/C=N/NC(=O)OC)ccc1OCCSc1ccc(Cl)cc1 | 4.12% [at 12.3 µM]
CCC(C(=O)NC(C)(C)C)n1c(-c2ccccc2)nc2ccccc21 (stereo not drawn) | -10.4% [at 12.3 µM]
CC(C)NC(=O)Nc1ccc2c(c1)C(=O)N([C@H](C)CO)C[C@H](C)[C@@H](CN(C)Cc1ccc(C(F)(F)F)cc1)OCCCC[C@@H](C)O2 | 76.6% [at 12.3 µM] (active)
C[C@H](CO)N1C[C@H](C)[C@H](CN(C)S(=O)(=O)c2ccccc2)Oc2c(NC(=O)Nc3ccccc3)cccc2C1=O | -1.17%
COc1cc(CNCc2ccc(OC)c3ccccc23)cc(OC)c1OC | 99.1% [at 12.3 µM] (active)
N#Cc1ccccc1-n1c(N)c(C(=O)N2CCCC2)sc1=S | 59.1% [at 12.3 µM] (active)
CN1C(=O)c2cc(NC(=O)c3cnccn3)ccc2OC[C@@H]2O[C@H](CC(=O)O)CC[C@@H]21 | -25.8%
COc1ccccc1C(=O)COC(=O)CNS(=O)(=O)c1ccc(NC(C)=O)cc1 | -8.08% [at 12.3 µM]
C#Cc1cc(N2CCN(C(=O)c3ccoc3)CC2)n2nc(-c3cccc(Cl)c3)cc2n1 | 2.89% [at 12.3 µM]
C[C@H](CO)N1C[C@H](C)[C@@H](CN(C)S(=O)(=O)c2ccc(F)cc2)Oc2c(NC(=O)Nc3ccccc3)cccc2C1=O | -4.04% [at 12.3 µM]

Structure (SMILES) | inhibition
O=C(COc1ccccc1Cl)N1N=C(c2cccs2)CC1c1ccco1 (stereo not drawn) | -7.8% [at 12.3 µM]
CCOc1c(CNCc2ccc(C(=O)O)cc2)cccc1OC | 1.89% [at 12.3 µM]
C[C@@H]1CCCCO[C@@H](CN(C)Cc2ccc(C(F)(F)F)cc2)[C@@H](C)CN([C@H](C)CO)C(=O)c2cc(NC(=O)Nc3ccccc3)ccc2O1 | 9.84%
COc1cccc(S(=O)(=O)N(C)C[C@@H]2Oc3cc(C#CCN(C)C)ccc3S(=O)(=O)N([C@@H](C)CO)C[C@@H]2C)c1 | -11.4%
C[C@@H]1CCCCO[C@@H](CN(C)C(=O)CCC(F)(F)F)[C@H](C)CN([C@@H](C)CO)C(=O)c2cc(NC(=O)CCCN(C)C)ccc2O1 | -15.3%
CC(C)CC#Cc1cnc2c(c1)C(=O)N([C@@H](C)CO)C[C@H](C)[C@@H](CN(C)C(=O)c1cccc(F)c1)O2 | -7.05%
CN(C)CC(=O)Nc1ccc2c(c1)[C@H]1C[C@@H](CC(=O)NCc3ccc(-c4ccccc4)cc3)O[C@H](CO)[C@H]1O2 | 19.8%
COc1ccc(N(CC(=O)Nc2ccc(C)cc2C)S(=O)(=O)c2ccccc2[N+](=O)[O-])c(OC)c1 | 31.2% [at 12.3 µM]
Cc1ccc(-n2c(O)c(C=Nc3ccc(S(=O)(=O)Nc4ncccn4)cc3)c3ccccc3c2=O)cc1C | 65% [at 12.3 µM] (active)
CC1CCN(C(=O)c2cc3nc(C4CC4)cc(C(F)(F)F)n3n2)CC1 | 12.6% [at 12.3 µM]
CCCOc1ccc(N2C(=O)CC(N(CCc3ccc(S(N)(=O)=O)cc3)C(C)=O)C2=O)cc1 (stereo not drawn) | 19.9% [at 12.3 µM]
Cc1ccc(S(=O)(=O)N(C)C[C@@H]2Oc3ccc(NS(=O)(=O)c4cn(C)cn4)cc3C(=O)N([C@@H](C)CO)C[C@H]2C)cc1 | -17.6%
CC1(C)C(=O)Nc2ccccc2N1C(=O)COC(=O)Cn1cnc2ccccc2c1=O | -40.1% [at 12.3 µM]
S=C(NCc1ccc(Cl)cc1)NC12CC3CC(CC(C3)C1)C2 | 103% [at 12.3 µM] (active)
O=C(COC(=O)c1ncc(Cl)c(Cl)c1Cl)NCc1ccccc1 | -4.53% [at 12.3 µM]
c1ccc(-c2cnc(CN3CCN(c4ccccc4)CC3)o2)cc1 | 3.52% [at 12.3 µM]
CN1C(=O)c2cc(NC(=O)Cc3cccs3)ccc2OC[C@@H]2O[C@@H](CC(=O)N[C@@H]3CCN(Cc4ccccc4)C3)CC[C@H]21 | -14%
CNC[C@@H]1Oc2c(NC(=O)Nc3ccc(OC)cc3)cccc2C(=O)N([C@@H](C)CO)C[C@@H]1C | 5.18%
CN(C)C(=O)C[C@H]1C=C[C@@H](NC(=O)C2CCC2)[C@@H](CO)O1 | 24.4%
C[C@@H]1CN([C@@H](C)CO)C(=O)Cc2cc(NC(=O)C3CCCCC3)ccc2O[C@@H]1CN(C)Cc1ccncc1 | 6.59%
CCOc1ccc(N2C(=O)CC(N(CCc3ccc(OC)c(OC)c3)C(=S)Nc3ccccc3)C2=O)cc1 (stereo not drawn) | 58.4% [at 12.3 µM] (active)

Structure (SMILES) | inhibition
CCCN(C)C[C@@H]1Oc2cc(-c3cccc(C#N)c3)ccc2S(=O)(=O)N([C@@H](C)CO)C[C@@H]1C | 1.91%
COc1ccc2c3c([nH]c2c1)[C@H](CO)N(C(=O)c1ccccc1)CC31CN(C(=O)Nc2cccc(F)c2)C1 | 12.9%
O=C(N/N=C\c1cc2c(cc1Cl)OCO2)c1ccc(Br)s1 | -61.6% [at 12.3 µM]
CCCCCCSc1ccc([C@@H]2[C@@H]3C(=O)N(CC)C(=O)[C@@H]3[C@]3(C(=O)OC)CCCCN23)cc1OC | 73.2% [at 12.3 µM] (active)
COc1ccc(C(O)c2nc(-c3ccc4c(c3)OCO4)cs2)cc1 (stereo not drawn) | -6.46% [at 12.3 µM]
C[C@@H]1CCCCO[C@@H](CN(C)S(=O)(=O)c2ccc(F)cc2)[C@@H](C)CN([C@@H](C)CO)C(=O)c2cc(NC(=O)Nc3ccc(F)cc3)ccc2O1 | -9.74%
COc1ccc(-n2c(C)cc(C(=O)COC(=O)c3cc(OC)c(OC)cc3NC(=O)c3cccs3)c2C)cc1 | -7.79% [at 12.3 µM]
COc1ccc(CCNC(=O)CS(=O)(=O)Cc2nc(-c3ccc(C)cc3)oc2C)cc1OC | 9.54% [at 12.3 µM]
Cc1ccc(S(=O)(=O)Nc2ccc3c(c2)C(=O)N([C@H](C)CO)C[C@@H](C)[C@@H](CN(C)S(C)(=O)=O)OCCCC[C@@H](C)O3)cc1 | -1.67%
Cc1noc(C)c1NC(=O)N[C@@H]1CC[C@H](CCNC(=O)C2CCC2)O[C@@H]1CO | 5.86%
CC1(C(=O)N/N=C/c2cc3c(cc2Br)OCO3)CC1(Br)Br (stereo not drawn) | 102% [at 12.3 µM] (active)
N#C[C@@H]1[C@@H](c2ccc(-c3ccccc3F)cc2)[C@@H](CO)N1C(=O)c1ccccn1 | 16.4%
CC(=O)Nc1ccc(S(=O)(=O)N2CCN(C3CCCCCCC3)CC2)cc1 | -36.4% [at 12.3 µM]
COc1ccc(-n2c(C)cc(C(=O)CSc3nnc(-c4cccs4)o3)c2C)cc1 | 89.2% [at 12.3 µM] (active)
CC(C)C[C@@H](COCc1ccc(Cl)cc1)N1CCN(C(=O)c2ccc(Cl)cc2Cl)CCC1=O | -24.6% [at 12.3 µM]
CCOC(=O)c1[nH]c2ccccc2c1N=C(C)N(CC)CC | -0.896% [at 12.3 µM]
Cc1noc(C)c1S(=O)(=O)Nc1ccc2c(c1)C(=O)N([C@H](C)CO)C[C@@H](C)[C@@H](CN(C)C(=O)C1CCCCC1)OCCCC[C@@H](C)O2 | 2.09%
COC(=O)C1=C(C)N(Cc2ccccc2C(F)(F)F)C(=NCc2ccc(C(F)(F)F)cc2)NC1c1ccc(F)cc1 (stereo not drawn) | 5.73% [at 12.3 µM]
Cc1cccc(CS(=O)(=O)c2ncc(Cl)c(C(=O)Nc3ccc(F)cc3)n2)c1 | -12.3% [at 12.3 µM]
CN(C)CCCn1c(=O)n(Cc2ccccc2)c(=O)c2c3c(sc21)CCCCC3 | 63.7% [at 12.3 µM] (active)
Cc1ccc(S(=O)(=O)Nc2ccc3c(c2)C(=O)N([C@@H](C)CO)C[C@H](C)[C@@H](CN(C)C(=O)Cc2ccccc2)OCCCC[C@H](C)O3)cc1 | -8.35%
